The text below walks through data of PubChem BioAssay (NCI).

Assay in all cases: NCI-60 one-dose screen, 48 h (100 = growth as untreated, 0 = no growth, -100 = all killed)
Holding throughout (conditions): 10 µM unless noted

The subject of test [1] is NCI-H23 lung.
The subject of test [2] is NCI-H226 lung.
The test system of test [3] is NCI-H322M lung.
The subject of test [4] is HOP-62 NSCLC.
Test [5] relates to NCI-H460 lung.
In test [6] the test system is HOP-92 NSCLC.
The test system of test [7] is NCI-H522 lung.
Test [8] deals with A549/ATCC NSCLC.
Test [9] relates to 786-0 renal.
For test [10], the system named is COLO 205 colon.
Test [11] relates to DU-145 prostate.
Test [12] deals with K-562 leukemia.
In test [13] the test system is MALME-3M melanoma.
Test [14] deals with MDA-MB-231 breast.
The subject of test [15] is RXF 393 renal.
In test [16] the test system is SF-268 CNS.
Test [17] has as its system SF-295 CNS.
Test [18] relates to SF-539 CNS.
Test [19] concerns UACC-257 melanoma.
In test [20] the test system is M14 melanoma.

Several values for one entry are separate records, joined by “and”; a condition that tells them apart may be missing. Identical values can stand only once. About 83,000 compounds went through this panel and 20% of them were active in at least one assay; those are over-represented in the sample as a whole.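 Plates (96-well) were seeded with cells, treated with compound at one concentration, and incubated for 48 hours before percent growth was determined.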 A number with no mark means an inactive call. Activity calls are given as the source filed them. Rule for the calls: active = growth percent below 10; inactive = the rest.

In the case of `Cn1cc(-c2nonc2-c2cn(C)c3ccc(Br)cc23)c2ccccc21`, the growth in [1] was 56.4%; in [2], 71.3%; in test [3] it was 64%; in test [4], 25.8%; in test [5] it was 12.9%; in test [6], 44.4%. Besides, the growth in [7] is 8.18% (active); in [8] it was 40.1%; in test [9] it was 33.3%; in test [10], 29.6%; in test [11], 53%; in [12] it was 13.3%. In addition, the growth in test [13] was 30.2%; in test [14] it was 45.5%; in test [15] it was 42.4%; in test [16], 37.3%; in test [17] it was 16.4%; in test [18], -0.366% (active). Moreover, the growth in test [19] is 49.5%; in test [20] it was 17.7%.

In the case of `COc1cc2cc(NCc3ccncc3)nc(C)c2cc1OC`, the growth was 91.5% in test [1]; 89.7% in test [2]; 103% in test [3]; 62% in [4]; 102% in test [5]; 87.2% in test [6]. The growth was 80.4% in test [7]; 78.9% in test [8]; 71.8% in test [9]; 95.8% in [10]; 107% in test [11]; 126% in test [12]. Also, the growth in [13] was 108%; in [14], 85.9%; in [15] it was 98.5%; in [16] it was 81.9%; in test [17] it was 71.3%; in test [18], 89.3%. Moreover, the growth was 79.3% in test [19] and 82% in [20].

Turning to `O=C(N=Nc1c(O)[nH]c2ccccc12)Nc1ccc(Br)cc1`, the growth in [1] was 101%; in test [2], 83.6%; in test [3] it was 70.9%; in test [4], 98.4%; in test [5], 92.1%; in test [6] it was 66.5%. Further, the growth was 72.3% in test [7]; 98.9% in test [8]; 89.6% in test [9]; 97.8% in test [10]; 93.3% in test [11]; 79% in test [12]. The growth in test [13] is 86.1%; in [14], 110%; in test [15], 82.4%; in test [16], 86.2%; in [17], 93%; in test [18], 83.6%. Moreover, the results for the growth in [19] and in test [20] were 115% and 89.8%, respectively.

On to `CC(=O)OC[C@]12CCC(C)(C)C=C1[C@H]1CC[C@@H]3[C@@]4(C)CCCNC(C)(C)[C@@H]4CC[C@@]3(C)[C@]1(C)CC2`, for which the growth in test [1] is 65%; in test [2], 77.9%; in [3], 98.9%; in [4] it was 91.8%; in [5] it was 49.4%; in [6], 83%. Moreover, the growth in test [7] is 39.4%; in test [8] it was 83%; in [9] it was 82.2%; in test [10], 1.01% (active); in test [11], 87.4%; in test [12], 14.2%. For the same compound, the growth was 41.9% in [13]; 82.1% in test [14]; 89.2% in test [15]; 81.2% in [16]; 100% in [17]; 95.2% in test [18]. Further, the growth in test [19] is 31.9%; in [20], 64.8%.

Regarding `O=C1/C(=C/c2ccc(-c3ccccc3C(F)(F)F)o2)SC(=S)N1CCc1ccc(O)cc1`, the growth is 78.2% in [1]; 90.2% in [2]; 75.6% in [3]; 50.2% in test [4]; 48.3% in [5]; 61% in test [6]. Also, the growth in test [7] is -11% (active); in test [8], 45.7%; in [9], 65%; in test [10], 48.1%; in test [11] it was 66.2%; in test [12], 17.5%. Besides, the growth in test [13] is 32.2%; in test [14], 67%; in test [15] it was 71.2%; in test [16], 51.4%; in test [17], 54.4%; in test [18], 54.2%. In addition, the growth in test [19] was 67%; in test [20], 34.4%.

For the compound `COc1cccc(NC(=O)c2sc3nc(C)c(C(O)c4ccccc4)cc3c2N)c1` (stereo not given), the growth was 22.9% in test [1]; 55% in test [2]; 49.7% in [3]; 32.5% in test [4]; 4.01% (active) in test [5]; 58.6% in [6]. The growth was 0.582% (active) in test [7]; 22.4% in test [8]; 34.4% in test [9]; 5.41% (active) in test [10]; 13.4% in test [11]; 6.52% (active) in test [12]. Moreover, the growth in [13] was 63.2%; in [14], 9.72% (active); in [15] it was 26.9%; in test [16] it was 38.5%; in test [17] it was 19.2%; in test [18] it was -5.58% (active). Also, the growth is 71.4% in test [19] and 13.9% in test [20].

With `O/N=C(/c1ccccc1)c1ccc2c3c(cccc13)CC2`, the growth in [1] was 97.3% and 95.1%; in [2], 100%; in [3], 106% and 102%; in test [4] it was 93.1% and 94.1%; in test [5], 87.6% and 96.7%; in test [6], 49.4% and 64.9%. Moreover, the growth in test [7] is 88.3% and 89.6%; in test [8], 73.8% and 94.4%; in test [9], 88.4% and 92.1%; in [10], 117% and 103%; in test [11], 107% and 105%; in test [12] it was 42.4% and 34.2%. For the same compound, the growth in test [13] was 87.6% and 91.9%; in test [14] it was 82.7% and 82.1%; in [15], 81.9% and 64.7%; in test [16] it was 105% and 94.6%; in [17], 82.1% and 83.3%; in [18] it was 111% and 90.5%. Besides, the growth is 83.2% and 87.2% in test [19]; 95.3% and 90.9% in test [20].
